NCOA2 inhibitor: inhibition of GAL4-SRC2 driven luciferase reporter, primary screen, SRC2 inhibitor project, cell-based, luminescence | inhibition, % at 9 µM | AID 651957, 2012 | HEK293 GAL4-SRC2 luciferase reporter | 0.17% of 370,000 active | Nuclear receptor coactivator 2 (Homo sapiens), Q15596;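 active means inhibition above the mean inhibition of all tested compounds plus 3 SD, set per campaign, cut at about 52% in these data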;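 further: 0% = DMSO treated cells and 100% = cells given Gossypol at 36 µM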
NCOA1 inh: SRC1 coactivator transcriptional activity inhibitors, primary screen, cell-based, luminescence; Nuclear receptor coactivator 1 (Homo sapiens), Q15788; 0.12% of 360,000 active; HEK293 GAL4-SRC1 luciferase reporter; inhibition, % at 3.6 µM;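 active means inhibition above the campaign mean plus 3 SD, with each screening campaign given its own cutoff, cut at about 60% in these data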;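 further: 0% = DMSO treated cells and 100% = gossypol at 36 µM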
LRH-1 inv ag: LRH-1 (NR5A2) inverse agonists, primary screen, cell-based, luminescence, HEK293T, StAR-luciferase reporter; Nuclear receptor subfamily 5 group A member 2 (Homo sapiens), O00482; LRH-1 transfected, 24 h; inhibition, % at 3.6 µM; 0.13% of 360,000 active;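 active means inhibition above the mean inhibition of all tested compounds plus 3 SD, cut at about 73% in these data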;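 further: 0% = DMSO wells and 100% = reporter-only cells lacking LRH-1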
Gli-Sufu block: Gli-Sufu pathway antagonists, primary screen, luciferase luminescence, Sufu-KO-LIGHT cells, uHTS; inhibition, % at 5 µM; Sufu-KO-LIGHT fibroblasts, Gli luciferase reporter luminescence; 0.74% of 340,000 active; AID 588413, 2011;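 active means inhibition above about 55%, limit read from the data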;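 further: 0% = DMSO-treated cells and 100% = wells with medium but no cells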
SRC3 inh: SRC3 coactivator transcriptional activity inhibitors, primary screen, cell-based, luminescence; 0.17% of 360,000 active; Nuclear receptor coactivator 3 (Homo sapiens), Q9Y6Q9; HEK293 GAL4-SRC3 luciferase reporter; AID 588352, 2011; inhibition, % at 3.6 µM;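 active means inhibition above a per-campaign cutoff, the mean of all compounds plus 3 SD, cut at about 60% in these data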;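 further: 0% = DMSO-treated cells and 100% = gossypol-treated cells at 36 µM; higher means less SRC3-driven luciferase light from the GAL4 reporter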
COUP-TFII inh: NR2F2 transcriptional activity inhibitors, primary screen, cell-based, luciferase reporter, HEK293T, luminescence | COUP transcription factor 2 (Homo sapiens), P24468 | HEK293T NGFI-A luciferase reporter | inhibition, % at 8.6 µM | 0.7% of 370,000 active | AID 686940, 2013;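 active means inhibition above a per-plate cutoff, mean inhibition of test wells between control levels plus 3 SD, cut at about 38% in these data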;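 further: cells cotransfected with COUP-TFII expression vector driving the NGFI-A reporter; 0% = median of COUP-TF2 test wells and 100% = reporter-only cells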
Target sequence (P24468 whole entry, looked up): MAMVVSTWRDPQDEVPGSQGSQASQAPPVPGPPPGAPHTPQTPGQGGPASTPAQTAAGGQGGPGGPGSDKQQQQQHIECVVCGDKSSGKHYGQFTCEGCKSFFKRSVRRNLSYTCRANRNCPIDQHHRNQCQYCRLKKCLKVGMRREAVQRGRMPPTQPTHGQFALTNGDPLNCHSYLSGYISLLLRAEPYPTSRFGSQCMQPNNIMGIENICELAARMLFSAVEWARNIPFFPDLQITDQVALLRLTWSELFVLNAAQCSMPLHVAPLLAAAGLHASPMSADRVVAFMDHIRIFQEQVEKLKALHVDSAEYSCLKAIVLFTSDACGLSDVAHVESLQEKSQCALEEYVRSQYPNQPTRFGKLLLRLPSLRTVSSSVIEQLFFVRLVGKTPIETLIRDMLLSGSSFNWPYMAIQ
VP16 Luc counter: Gal4-VP16 luciferase reporter inhibitors, counter-screen for COUP-TFII antagonist project, cell-based, luminescence, HEK293. 25% of 2,500 active. inhibition, % at 8.5 µM. shares compounds with COUP-TFII inh; in the data active means inhibition above about 13%
COUP-TFII conf: NR2F2 transcriptional activity inhibitors, confirmation, cell-based, luciferase reporter, HEK293, triplicate | AID 687008, 2013 | inhibition, % at 8.5 µM | 45% of 2,500 active | HEK293 NGFI-A luciferase reporter, luminescence | shares compounds with COUP-TFII inh;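 active means mean inhibition over three repeats above a set limit taken from the earlier primary screen, cut at about 38% in these data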;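 further: 100% = cells given the luciferase reporter alone without the COUP-TF2 vector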
An asterisk follows results filed as active; · = not tested or not shown. The list is not random: actives were taken first. Their share in the collection is about 1.3%.

SMILES | NCOA2 inhibitor | NCOA1 inh | LRH-1 inv ag | Gli-Sufu block | SRC3 inh | COUP-TFII inh | VP16 Luc counter | COUP-TFII conf
Cc1ccnc(OC(C(=O)O)C(OCc2ccccc2)(c2ccccc2)c2ccc(C(F)(F)F)cc2)n1 (stereo unspecified) | -29.6 | 7.8 | 18.8 | 9.7 | 34.6 | 46.9* | 6.0 | 14.3
COc1ccc(CCN(C)C(=O)c2cccc(S(=O)(=O)N3CCN(c4ccc(F)cc4)CC3)c2)cc1OC | 1.7 | 12.9 | 28.9 | 32.4 | 18.5 | 59.3* | 12.1 | 44.7*
Cc1ccc(-c2cc3nc(-c4ccco4)cc(N4CCN(Cc5ccoc5)CC4)n3n2)cc1 | · | · | · | · | · | -17.6 | · | ·
COc1ccccc1CNc1nc(NCC2CC2)nc2ccsc12 | 16.1 | -2.9 | 2.3 | · | 3.8 | 46.8* | -8.0 | 12.5
CC1=CC(=O)C(C(C)C)=C/C1=N\OS(=O)(=O)c1ccc(F)cc1 | · | · | · | · | · | 91.7* | 28.8* | 15.1
O=c1[nH]c(=O)n(C2CC(O)C(CO)O2)cc1I (stereo unspecified) | -26.6 | 23.4 | -96.3 | 0.6 | 43.6 | 22.5 | · | ·
C=C(C)CSc1nnc(-c2cc(-c3ccccc3)n[nH]2)n1N | -10.6 | · | · | · | · | -15.7 | · | ·
CS(=O)(=O)N1CCc2cc(-c3csc(NC(=O)Cc4cccs4)n3)ccc21 | -8.3 | 11.5 | 43.5 | 7.8 | 30.5 | 66.4* | -4.0 | 35.0
Cc1cc(C(=O)COc2cccnc2[N+](=O)[O-])c(C)n1-c1ccccc1F | 50.9 | 21.6 | 4.5 | 28.8 | 23.0 | 47.5* | -99.9 | -42.1
Cc1ccc(-c2csc(NC(=O)c3c(C)noc3C)n2)cc1C | -34.6 | -22.3 | -49.4 | -1.0 | -28.7 | -6.2 | · | ·
COc1cc(/C=C2\COC/C(=C\c3cc(OC)c(OC)c(OC)c3)C2=O)cc(OC)c1OC | 75.3* | -187.1 | -11.9 | 55.1* | 3.4 | 60.4* | 92.2* | 103.2*
Cc1ccc(-n2ncc3c(NCc4cccnc4)ncnc32)c(C)c1 | 18.5 | 19.8 | 17.2 | 26.6 | 21.0 | 40.8* | -11.9 | 23.6
Cc1cccc(CCNC(=O)Cn2ncc3c2-c2cc(C)ccc2OC3)c1 | 0.0 | · | · | · | · | -5.2 | · | ·
COc1ccccc1OCC(=O)Nc1ccc(NC(=O)COc2ccccc2OC)cc1 | -6.0 | -8.1 | 13.9 | -6.8 | 14.2 | 4.9 | · | ·
COc1ccc(CC(=O)NC(=S)Nc2ccc(S(N)(=O)=O)cc2)cc1 | 13.5 | 2.9 | 25.2 | -0.3 | 8.3 | 2.5 | · | ·
CCCCNC(=O)NS(=O)(=O)c1ccc(NC(=O)CSc2ncnc3scc(-c4ccc(C)cc4)c23)cc1 | 0.8 | · | · | · | · | -13.9 | · | ·
O=C(NC1CCCC1)C1(C(=O)C2CC2)CC(c2ccccn2)=NO1 (stereo unspecified) | -15.2 | · | · | · | · | -21.4 | · | ·
N=c1c2c(-c3ccccc3)c(-c3ccccc3)n(CCc3ccccc3)c2ncn1C1CCC(O)CC1 (stereo unspecified) | -36.5 | · | · | · | · | 26.0 | · | ·
CCOC(=O)C1=CN(Cc2ccco2)S(=O)(=O)N(CC)C1c1ccc(F)c(Cl)c1 (stereo unspecified) | -11.1 | 3.4 | -14.8 | 10.3 | 3.3 | 15.9 | · | ·
O=C1/C(=C\c2ccccc2)CN(C(=O)CCN2CCCCC2)C/C1=C/c1ccccc1 | 40.4 | -8.1 | 74.1* | 7.4 | 1.7 | 63.0* | 64.0* | 63.1*
Nc1[nH]c(C(=O)c2ccccc2)c(-c2cccc3ccccc23)c1C(=O)NC1CCCCC1 | 20.6 | · | · | · | · | -8.4 | · | ·
O=C(c1ccccc1)C1CCN(c2ncnc3sccc23)CC1 | · | · | · | · | · | 73.7* | 5.5 | 62.0*
Cc1cccc(NC(=O)c2onc3c2CCCC3)c1C | -34.8 | -75.1 | -161.1 | 11.4 | -62.7 | -35.0 | · | ·
O=C(NN=C1CCCCCC1)c1ccncc1 | -2.2 | -5.0 | 6.0 | -0.1 | 1.5 | 4.5 | · | ·
O=S(=O)(c1ccccc1C(F)(F)F)N1CCN(c2ncnc3sccc23)CC1 | 25.2 | 11.4 | -21.4 | 8.8 | 0.2 | 15.4 | · | ·
SMILES | NCOA2 inhibitor | NCOA1 inh | LRH-1 inv ag | Gli-Sufu block | SRC3 inh | COUP-TFII inh | VP16 Luc counter | COUP-TFII conf
CCN1/C(=C/c2ccc3cc(C)ccc3[n+]2C)Sc2ccc3sccc3c21 | -41.9 | 15.6 | 38.8 | 86.3* | 32.9 | 38.1* | 5.3 | 12.0
O=[N+]([O-])c1ccccc1C1Nc2cccc3cccc(c23)N1 | 1.5 | -15.2 | 3.4 | 20.3 | 13.8 | 2.9 | · | ·
O=C1/C(=C/c2ccncc2)CCC/C1=C\c1ccncc1 | 74.2* | -165.3 | 29.7 | 1.1 | -21.8 | 84.5* | 65.9* | 89.7*
C=C(C)Cn1c(SCC(=O)N/N=C(\C)c2ccc(Br)cc2)nnc1-c1ccc(Br)cc1 | 14.3 | · | · | · | · | 7.1 | · | ·
O=C(C1CCCN(c2ncnc3c2nc2n3CCCCC2)C1)N1CCN(c2ccc(Cl)cc2)CC1 (stereo unspecified) | 22.7 | 13.0 | -12.1 | -2.4 | 9.1 | 24.6 | · | ·
O=C(N[C@@H]1CCCc2c1cnn2-c1ccc(F)cc1F)c1ccccn1 | · | · | · | · | · | 38.3* | -6.8 | 6.5
O=C1CC(c2ccc3ccccc3c2)N=C2N(Cc3ccc4c(c3)OCO4)C/C(=C/c3ccccc3)N12 (stereo unspecified) | · | · | · | · | · | 18.4 | · | ·
COc1cc(OC)cc(C(=O)Oc2c(CN3CCOCC3)cc(Cl)c3cccnc23)c1 | -2.5 | 2.8 | 0.3 | -7.3 | 7.6 | 17.4 | · | ·
O=C(C1CCN(c2ncnc3c2nc2n3CCCCC2)CC1)N1CCN(c2cccc(Cl)c2)CC1 | 22.6 | 15.9 | 11.7 | 55.6* | 24.8 | 49.7* | -0.1 | 23.2
O=C(Nc1ccc(Oc2ccccc2)nc1)C1CCN(Cc2cccc(F)c2)CC1 | -5.7 | -25.4 | -0.1 | 21.2 | 7.6 | 10.3 | · | ·
CN(CC1CCCO1)S(=O)(=O)c1ccc(C(=O)Nc2nc3cc4c(cc3s2)OCO4)cc1 (stereo unspecified) | 18.0 | 41.5 | -2.2 | 0.3 | 37.4 | 38.5* | 0.2 | 78.4*
Cc1nc2ccccn2c1-c1ccnn1S(=O)(=O)c1ccc(F)cc1 | 23.6 | 2.4 | 16.6 | 7.0 | 33.7 | 49.0* | -2.0 | 11.0
NCCc1nnc(SCc2c(Cl)cccc2Cl)o1 | -26.2 | -4.6 | -12.2 | 2.3 | 17.3 | 4.1 | · | ·

Screens deposited in PubChem by several laboratories.
